# Laboratory results as given in PubChem BioAssay (NCATS).
# Inconclusive results are not listed. A call without a number means that no potency is given here. The source made the active and inactive calls. Calls come from the whole dose curve; as a rule, active = well fitted curve in the direction sought with a large enough effect; inconclusive = small, poorly fitted or top-dose-only effect, or another doubt; inactive = no such curve, though single readings can be large; an effect the other way counts as inactive or inconclusive.
# Assays:
# [1] = biological target: N-terminal Xaa-Pro-Lys N-methyltransferase 1 (Homo sapiens) (UniProt Q9BV86); test: qHTS Assay for Inhibitors of N-terminal methyltransferase 1 (NTMT1): LOPAC validation of the NTMT1 SAHH-coupled ThioGlo3 Assay (AID 1347143);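 note: SAH from peptide methylation measured as thiol fluorescence via SAHH coupling and ThioGlo3; nearly all actives have a fitted effect of over 70% in size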; note: potency is the fitted concentration of half-maximal effect
# In short: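 Recombinant human NTMT1 (125nM) was pre-incubated 1 min at room temperature with compounds over a concentration range, then a mix of 100uM SAM, 10uM SAHH and 15uM ThioGlo3 (concentrations in added reagent) was added. ThioGlo3 fluorescence (ex 340/em 450nm) after 30 min was normalized to the initial reading.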
# [2] = system: Zika virus NS2B-NS3 protease (unlinked); test: Optimization of GU AMC qHTS for Zika virus inhibitors: Unlinked NS2B-NS3 protease assay (AID 1347151); note: nearly all actives have a fitted effect of over 80% in size; note: potency is the fitted concentration of half-maximal effect
# In short: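 Fluorescence read-out (340 nm ex / 450 nm em) of AMC peptide cleavage, taken immediately and after 15 min at room temperature (~20% conversion). Enzyme was the unlinked NS2B–NS3 complex at 25 nM in Tris pH 8.0 buffer.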
# [3] = system: Zika virus NS2B-NS3 protease; test: Primary screen GU AMC qHTS for Zika virus inhibitors (AID 1347154); note: nearly all actives have a fitted effect of over 70% in size; note: potency is the fitted concentration of half-maximal effect
# In short: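 Unlinked Zika NS2B hydrophilic domain–NS3 protease complex at 25 nM in 10 mM Tris-HCl pH 8.0, 0.01% Tween 20, with an AMC peptide substrate. Fluorescence change (340/450 nm) over 15 min at room temperature, normalized to controls, fitted to 4-parameter Hill.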
# [4] = qHTS of pediatric cancer cell lines to identify multiple opportunities for drug repurposing: Confirmatory screen for SK-N-SH cells (AID 1347129);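 note: cells exposed to compound for 48 h before viability read; nearly all actives have a fitted effect of over 60% in size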
# In short: (§1)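 Viability after 48 h compound treatment at 37C, 500-1,000 cells/well, read as ATP luminescence with CellTiter-Glo. Primary screens used 11-point (MIPE, 0.78 nM-46 µM) or 8-point (NPC, 0.59 nM-46 µM) final concentrations; follow-up screens used 11-point dilutions.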
# [5] = qHTS of pediatric cancer cell lines to identify multiple opportunities for drug repurposing: Confirmatory screen for OHS-50 cells (AID 1347128);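 note: compound exposure lasted 48 h at 37 degrees C; nearly all actives have a fitted effect of over 55% in size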
# In short: as §1
# [6] = biological target: Furin (Homo sapiens) (UniProt P09958); test: Furin counterscreen qHTS for Zika virus inhibitors (AID 1347149); note: nearly all actives have a fitted effect of over 70% in size; note: potency is the fitted concentration of half-maximal effect
# In short: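 Fluorogenic cleavage of BOC-RVRR-AMC (2 microM final, Km ~15 µM) was monitored (ex 340, em 450 nm) at 37C after 15 min RT preincubation of 5 nM furin with compounds in HEPES pH 7.0 buffer with CaCl2 and Triton X-100. Percent inhibition was fitted to a 4-parameter Hill curve.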
# [7] = system: Zika virus NS2B-NS3 protease (linked construct); test: Confirmatory screen NINDS AMC qHTS for Zika virus inhibitors (AID 1347152); note: potency is the fitted concentration of half-maximal effect; nearly all actives have a fitted effect of over 70% in size
# In short: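 Linked NS2B-NS3 1 nM, Tris pH 8.0/0.01% Tween 20; cpd 15 min RT dark; + Nle-KRR-AMC 10 µM (Km 18.3 µM); read 0 and 15 min, 340/450 nm; %inh vs controls, 4-param Hill.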
# Chain of N-terminal Xaa-Pro-Lys N-methyltransferase 1 (Homo sapiens) (Q9BV86 whole entry, looked up): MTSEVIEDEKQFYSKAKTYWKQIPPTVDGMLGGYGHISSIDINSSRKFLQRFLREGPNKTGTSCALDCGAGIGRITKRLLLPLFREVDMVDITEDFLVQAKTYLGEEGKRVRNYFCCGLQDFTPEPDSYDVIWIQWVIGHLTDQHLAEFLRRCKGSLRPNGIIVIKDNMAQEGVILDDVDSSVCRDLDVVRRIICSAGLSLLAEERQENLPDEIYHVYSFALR
# Chain of Furin (Homo sapiens) (P09958 whole entry, looked up): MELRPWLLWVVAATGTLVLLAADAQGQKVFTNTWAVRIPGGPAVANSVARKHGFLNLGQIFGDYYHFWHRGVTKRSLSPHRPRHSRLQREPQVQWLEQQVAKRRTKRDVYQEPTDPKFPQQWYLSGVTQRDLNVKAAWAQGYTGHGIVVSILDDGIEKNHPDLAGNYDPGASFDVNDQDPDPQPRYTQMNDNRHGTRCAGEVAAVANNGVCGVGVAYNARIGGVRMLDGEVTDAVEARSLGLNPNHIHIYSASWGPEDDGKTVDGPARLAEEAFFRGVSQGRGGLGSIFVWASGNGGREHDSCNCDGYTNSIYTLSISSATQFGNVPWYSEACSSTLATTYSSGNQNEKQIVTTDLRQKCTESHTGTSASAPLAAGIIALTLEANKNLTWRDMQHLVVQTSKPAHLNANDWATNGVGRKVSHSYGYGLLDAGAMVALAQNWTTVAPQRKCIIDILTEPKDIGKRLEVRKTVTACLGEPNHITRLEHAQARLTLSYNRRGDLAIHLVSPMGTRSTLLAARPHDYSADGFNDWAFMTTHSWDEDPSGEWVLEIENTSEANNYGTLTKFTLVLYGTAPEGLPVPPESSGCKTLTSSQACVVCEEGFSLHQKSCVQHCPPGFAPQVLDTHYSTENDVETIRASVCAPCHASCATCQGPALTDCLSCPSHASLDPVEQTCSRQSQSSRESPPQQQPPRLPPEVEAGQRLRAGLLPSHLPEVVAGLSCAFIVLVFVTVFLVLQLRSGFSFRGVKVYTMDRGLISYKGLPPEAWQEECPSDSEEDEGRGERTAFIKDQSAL
structure (smiles),measurement,setting,value
NC(CCP(=O)(O)O)C(=O)O (stereo not given),Potency,[1],inactive
same,Potency,[2],inactive
same,Potency,[3],inactive
CCCN1CCC[C@H](c2cccc(O)c2)C1,Potency,[1],inactive
same,Potency,[2],inactive
COc1ccc2c(c[n+](C)c3c4cc5c(cc4ccc23)OCO5)c1OC,Potency,[1],25.1 µM (active)
same,Potency,[2],29.9 µM (active)
COc1ccc(C(=O)c2c(C)n(CCN3CCOCC3)c3cc(I)ccc23)cc1,Potency,[4],inactive
same,Potency,[3],inactive
C[C@]12CCC3C(CC[C@H]4C[C@H](O)CC[C@]34C)C1CC[C@@H]2C(=O)CO (stereo not given in full),Potency,[1],inactive
same,Potency,[2],inactive
NC(N)=NOCCC(N)C(=O)O (stereo not given),Potency,[1],inactive
same,Potency,[2],inactive
CC[C@H]1C=CC=CC[C@@H](C)[C@H](O)[C@@](C)(O)C(=O)[C@@H](C)[C@H](O)[C@@H](C)C(=O)[C@@H](C)[C@H](O)[C@@H](C)C=CC(=O)O[C@@H]2[C@@H](C)[C@H](CC1)O[C@]1(CC[C@H](C)[C@H](C[C@@H](C)O)O1)[C@H]2C,Potency,[5],inactive
same,Potency,[3],inactive
C=CCN1CC[C@]23CCCCC2[C@H]1Cc1ccc(O)cc13 (stereo not given in full),Potency,[1],inactive
same,Potency,[6],inactive
same,Potency,[2],inactive
C=CCON=C(C[C@H]1O[C@@H]2O[C@]3(C)CC[C@@H]4[C@H](C)CC[C@@H]([C@H]1C)[C@@]24OO3)[C@H]1O[C@@H]2O[C@]3(C)CC[C@H]4[C@H](C)CC[C@@H]([C@@H]1C)[C@@]24OO3,Potency,[4],inactive
same,Potency,[3],inactive
C[N+](C)(C)CC(=O)O,Potency,[2],inactive
CC(Cc1ccc(O)cc1)NCC(O)c1cc(O)cc(O)c1 (stereo not given),Potency,[2],inactive
same,Potency,[3],inactive
COC(=O)[C@@H](N)CCCN=C(N)N[N+](=O)[O-],Potency,[1],inactive
same,Potency,[2],inactive
same,Potency,[3],inactive
Oc1ccc2c3c1O[C@H]1c4[nH]c5c(c4C[C@@]4(O)[C@@H](C2)N(CC2CC2)CC[C@]314)C[C@@]1(O)[C@H]2Cc3ccc(O)c4c3[C@@]1(CCN2CC1CC1)[C@H]5O4,Potency,[2],inactive
same,Potency,[3],inactive
NC1CC1c1ccccc1 (stereo not given),Potency,[1],inactive
same,Potency,[2],inactive
same,Potency,[3],inactive
c1ccc(CCCN2CCN(CCOC(c3ccccc3)c3ccccc3)CC2)cc1,Potency,[2],inactive
same,Potency,[3],inactive
C/C=C(/C)C(=O)O[C@H]1C(C)=C2[C@H]([C@@H]1OC(=O)CCCCCCC)[C@@](C)(OC(C)=O)C[C@H](OC(=O)CCC)[C@@]1(O)[C@H]2OC(=O)[C@@]1(C)O,Potency,[1],inactive
same,Potency,[3],inactive
CNCCc1c[nH]c2ccc(O)cc12,Potency,[2],inactive
CC(=O)N(C)c1cccc(-c2ccnc3c(C(=O)c4cccs4)cnn23)c1,Potency,[6],24.1 µM (active)
same,Potency,[7],24.1 µM (active)
same,Potency,[3],21.5 µM (active)
CC(=O)NCCc1c[nH]c2ccccc12,Potency,[1],inactive
same,Potency,[2],inactive
same,Potency,[3],inactive
NC(CP(=O)(O)O)C(=O)O (stereo not given),Potency,[1],inactive
same,Potency,[2],inactive
same,Potency,[3],inactive
C[C@]12CC[C@@H]3[C@@H](CCC4=CC(=O)CC[C@@H]43)[C@@H]1CC[C@@H]2OC(=O)CCc1ccccc1,Potency,[3],inactive
S=C(NC1CCCCC1)N1CCC(c2cnc[nH]2)CC1,Potency,[1],inactive
same,Potency,[2],inactive
same,Potency,[3],inactive
COC[C@H]1OC(=O)c2coc3c2[C@@]1(C)C1=C(C3=O)[C@@H]2CC[C@H](O)[C@@]2(C)C[C@@H]1OC(C)=O,Potency,[3],inactive
Clc1cnc(Oc2ccc(Oc3ncc(Cl)cc3Cl)cc2)c(Cl)c1,Potency,[1],inactive
same,Potency,[2],inactive
same,Potency,[3],inactive
CCNC(=O)C[C@@H]1N=C(c2ccc(Cl)cc2)c2cc(OC)ccc2-n2c(C)nnc21,Potency,[3],inactive
C[C@@H](N)Cc1cnc[nH]1,Potency,[1],inactive
same,Potency,[2],inactive
same,Potency,[3],inactive
NCCc1c[nH]c2ccc(O)cc12,Potency,[2],inactive
same,Potency,[3],inactive
CC[C@@H](C(N)=O)N1CCCC1=O,Potency,[1],inactive
same,Potency,[2],inactive
same,Potency,[3],inactive
O=C1CCCN1CC#CCN1CCCC1,Potency,[1],inactive
same,Potency,[2],inactive
same,Potency,[3],inactive
NC1CCc2cc(O)c(O)cc2C1 (stereo not given),Potency,[1],22.4 µM (active)
same,Potency,[2],inactive
same,Potency,[3],inactive
CNCCc1ccc(O)c(O)c1,Potency,[2],inactive
CCCN1CCO[C@@H]2c3cc(O)ccc3OC[C@H]21,Potency,[2],inactive
same,Potency,[3],inactive
CCCN(CCC)[C@@H]1CCc2ccc(O)cc2C1,Potency,[1],inactive
same,Potency,[2],inactive
same,Potency,[3],inactive
NC(=NCCC[C@H](N)C(=O)O)N[N+](=O)[O-],Potency,[1],inactive
same,Potency,[2],inactive
same,Potency,[3],inactive
c1ccc2sc(C3(N4CCCCC4)CCCCC3)cc2c1,Potency,[1],inactive
same,Potency,[2],inactive
same,Potency,[3],inactive
CN[C@@H]1C[C@@H](c2ccc(Cl)c(Cl)c2)c2ccccc21,Potency,[2],inactive
O=C(Cc1ccc(Cl)c(Cl)c1)N1CCCCC1CN1CCCC1 (stereo not given),Potency,[1],inactive
same,Potency,[2],inactive
same,Potency,[3],inactive
O=[N+]([O-])c1cc([N+](=O)[O-])c2ccccc2c1,Potency,[3],inactive
